Screening data: PubChem BioAssay, Broad Institute
Rows were chosen to be rich in hits. Some 3.1% of all compounds tested hit in one or more screens of this group.
RAD54 inh – RAD54 (human) branch migration inhibition. RAD54 Holliday junction branch migration, FAM/BHQ fluorescence. AID 602329. hit rate 0.14% among 360,000. inhibition, % at 10.4 µM;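 active means mean normalized replicate activity at least 40 and at least half of replicates scoring 40 or more; inconclusive means only one of the two criteria met; inactive means mean below 40 and under half of replicates reaching 40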;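 further: inhibitors cause a drop in the FAM fluorescence signal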
Target sequence (Q92698 whole entry, looked up): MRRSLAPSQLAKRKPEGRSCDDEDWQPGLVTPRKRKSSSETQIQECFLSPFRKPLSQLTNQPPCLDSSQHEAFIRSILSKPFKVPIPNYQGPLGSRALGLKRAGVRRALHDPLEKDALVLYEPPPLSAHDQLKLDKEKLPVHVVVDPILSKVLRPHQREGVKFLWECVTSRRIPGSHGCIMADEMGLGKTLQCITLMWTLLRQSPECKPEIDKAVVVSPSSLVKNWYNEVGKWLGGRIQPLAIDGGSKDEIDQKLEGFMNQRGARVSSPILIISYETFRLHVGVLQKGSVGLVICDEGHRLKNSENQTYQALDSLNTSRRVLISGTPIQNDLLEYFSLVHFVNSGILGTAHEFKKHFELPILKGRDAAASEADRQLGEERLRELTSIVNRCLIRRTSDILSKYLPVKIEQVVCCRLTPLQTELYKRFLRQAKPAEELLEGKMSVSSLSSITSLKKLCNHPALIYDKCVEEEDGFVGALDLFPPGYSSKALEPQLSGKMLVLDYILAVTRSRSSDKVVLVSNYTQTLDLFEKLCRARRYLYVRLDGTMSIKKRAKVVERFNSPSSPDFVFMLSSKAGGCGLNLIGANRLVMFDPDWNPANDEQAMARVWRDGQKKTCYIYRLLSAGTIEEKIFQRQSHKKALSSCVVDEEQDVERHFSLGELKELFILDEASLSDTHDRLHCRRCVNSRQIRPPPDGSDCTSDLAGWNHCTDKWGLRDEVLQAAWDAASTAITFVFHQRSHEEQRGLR
RAD52 inh – RAD52 (human) annealing inhibition. P43351. recombinant RAD52 DNA annealing, FRET fluorescence. inhibition, % at 18.7 µM. hit rate 0.46% among 360,000;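 active means every replicate showing at least 50% inhibition; inconclusive means mean inhibition at least 50% but not in every replicate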
AF4-AF9 inh – inhibitors of human MLL-AF4/AF9 interaction. AID 651704. hit rate 0.47% among 350,000. inhibition, % at 10 µM. AlphaScreen, biotin-AF4 peptide binding to FLAG-AF9;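 active means every replicate reaching a set inhibition limit, whatever the replicate mean, cut at about 25% in these data; inconclusive means mean inhibition reaches that limit but some replicates miss it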
INS-1E GSIS act – GLuc luminescence reporter in INS-1E cells, primary screen for activators of glucose-dependent secretion of insulin; INS-1E GLuc reporter insulin secretion, 2-3 h; hit rate 0.61% among 370,000; activation, % at 16.6 µM;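 active means lowest replicate activation of at least 40%, so every replicate reaches that level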
DENV2 CPE rescue – protects cells from dengue virus 2 cytopathic effect | DENV2-infected cells, cytopathic effect rescue, plate reader | CPE inhibition, % at 9.99 µM | hit rate 1.7% among 350,000; in the data active means CPE inhibition above about 20%, passing the limit was not always enough; inconclusive means no clear call, values can overlap the other calls; tested in BHK-21 cells
dFosB activator – mouse delta FosB homodimer activation; P13346; purified delta FosB, TAMRA-CDK5 oligo fluorescence polarization; percent of positive-control signal above neutral wells; activation, % at 25 µM; hit rate 0.99% among 340,000; AID 493131;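 active means mean activation above about 17%, with every replicate also reaching it, limit read from the data, passing the limit was not always enough; inconclusive means only one of the two conditions met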
Each line names hits and unclear results; the compound was inactive in the other large screens.

C[C@H]1CN([C@@H](C)CO)C(=O)c2cc(NC(=O)CCC(F)(F)F)ccc2O[C@@H]1CN(C)CC1CC1	none (no result: dFosB activator)
COc1cccc(-c2ccc3c(c2)[C@H]2[C@H](CCN2C(=O)c2ccccc2F)[C@@H](CO)N3C)c1	none (no result: AF4-AF9 inh, dFosB activator)
CCC(=O)N1[C@@H]2Cn3c(ccc(-c4ccccc4)c3=O)[C@H]1[C@@H](C(=O)N(C)C)[C@@H]2CO	none (no result: dFosB activator)
O=C(N[C@H]1C=C[C@H](CC(=O)N2CCOCC2)O[C@H]1CO)c1cccc(F)c1	none (no result: dFosB activator)
CCCC(=O)N1C[C@H]2[C@@H](c3ccccc31)[C@@H](CO)N2C(=O)Nc1ccc(F)cc1	DENV2 CPE rescue 28 (no result: dFosB activator)
COCC(=O)Nc1ccc2c(c1)[C@@H]1C[C@H](CC(=O)NCc3ccc4c(c3)OCO4)O[C@@H](CO)[C@@H]1O2	none (no result: RAD52 inh, dFosB activator)
CCCN1[C@@H]2c3ccc(-c4ccc(OC)cc4)c(=O)n3C[C@@H]2[C@@H](CO)[C@@H]1C(=O)N(C)C	none (no result: dFosB activator)
C[C@@H]1CCCCO[C@H](CN(C)C(=O)Nc2ccc3c(c2)OCO3)[C@H](C)CN([C@H](C)CO)C(=O)c2cc(NC(=O)Cc3ccccc3)ccc2O1	none (no result: RAD52 inh, AF4-AF9 inh, dFosB activator)
O=C1CCCCCCC(=O)[C@H](O)C[C@H](c2ccccc2)O1	DENV2 CPE rescue 50 (no result: RAD54 inh, dFosB activator)
C[C@@H]1CN([C@H](C)CO)C(=O)c2cc(NC(=O)CCC(F)(F)F)ccc2O[C@@H]1CN(C)C	none (no result: dFosB activator)
COc1ccccc1NC(=O)N[C@@H]1CC[C@@H](CCNC(=O)c2ccc3c(c2)OCO3)O[C@@H]1CO	none (no result: dFosB activator)
CO[C@@H]1CN(C)C(=O)c2cc(NC(=O)NC3CCCC3)ccc2OC[C@H](C)N(CC2CC2)C[C@H]1C	none (no result: RAD54 inh, RAD52 inh, AF4-AF9 inh, DENV2 CPE rescue, dFosB activator)
O=c1[nH]c(SCc2ccccc2)nc2c1cnn2-c1ccc(F)cc1	DENV2 CPE rescue inconclusive (no result: INS-1E GSIS act)
C[C@@H]1CCCCO[C@@H](CN(C)C(=O)c2ccncc2)[C@@H](C)CN([C@H](C)CO)C(=O)c2cc(NS(=O)(=O)c3cn(C)cn3)ccc2O1	none (no result: dFosB activator)
CCC(C)[C@H]1CNC(=S)N1CCc1cc(C(F)(F)F)cc(C(F)(F)F)c1 (stereo partly drawn)	DENV2 CPE rescue 81
COc1cc(C(=O)NC2CCN(C)CC2)ccc1Nc1ncc2c(n1)N(Cc1ccccc1)CCC(=O)N2C	RAD52 inh 70
COc1cccc(CNC(=O)c2cccnc2Sc2ccccc2)c1	INS-1E GSIS act 48
CCC(c1nnnn1-c1c(C)cccc1C)N1CCN(C/C=C/c2ccccc2)CC1 (stereo not drawn)	DENV2 CPE rescue 106 (no result: dFosB activator)
Cc1ccc(-c2ccc(C3[C@H]4CNC[C@@H]3N4Cc3cccc(F)c3)cc2)cc1 (stereo partly drawn)	none (no result: RAD54 inh, dFosB activator)
COc1cccc(C2=NOC(C(=O)NC(C)(C)C)C2)c1 (stereo not drawn)	none (no result: RAD54 inh, RAD52 inh, AF4-AF9 inh, DENV2 CPE rescue)
CN(c1ccc(C(=O)N2CCN(Cc3ccccc3)CC2)cc1)S(=O)(=O)c1ccccc1	INS-1E GSIS act 56.3
CN(C)S(=O)(=O)N1CCC(Oc2ccc(C(=O)N3CCCCCCC3)cc2)CC1	DENV2 CPE rescue 45
O=C(Nc1ccccc1)N1C[C@@H]2[C@H](c3ccccc31)[C@@H](CO)N2C(=O)c1ccccn1	DENV2 CPE rescue 71.2 (no result: dFosB activator)
CC(=O)c1cc2c(cc1NC(=O)c1cc(C)nn1-c1ccccc1)OCO2	AF4-AF9 inh 34 (no result: INS-1E GSIS act)
COc1ccc(C#Cc2cnc3c(c2)C(=O)N([C@@H](C)CO)C[C@@H](C)[C@H](CN(C)C(=O)c2ccccc2F)O3)cc1	none (no result: dFosB activator)
CC(=O)N1[C@H](C(=O)NC2CCCCC2)[C@@H](CO)[C@@H]2Cn3c(cccc3=O)[C@@H]21	none (no result: dFosB activator)
COC(=O)c1c(-c2ccc(OC)cc2)sc2cc3c(cc12)OCO3	DENV2 CPE rescue 20
O=C(C[C@H]1CC[C@@H]2[C@H](COC[C@@H](O)CN2Cc2ccc(Cl)cc2)O1)NCc1ccccc1Cl	none (no result: dFosB activator)
Cn1c2ccc(F)cc2c2nnc(SCCN3CCCCC3)nc21	none (no result: RAD54 inh)
CC(C)(C)n1nnnc1C(c1cc2ccccc2o1)N1CCCC1 (stereo not drawn)	none (no result: RAD54 inh, dFosB activator)
C[C@@H]1CCCCO[C@H](CN(C)C(=O)CCCN(C)C)[C@@H](C)CN([C@H](C)CO)C(=O)c2cc(NC(=O)Nc3ccc(F)cc3)ccc2O1	DENV2 CPE rescue 37.1 (no result: dFosB activator)
COc1ccc(-c2ccc(SCC(=O)NC3CCCC3)nn2)cc1OC	INS-1E GSIS act 80.3
COc1ccc(O)c(/C=N/NC(=O)CN2CCS(=O)(=O)CC2)c1	DENV2 CPE rescue 54
